Source: PubChem BioAssay (National Center for Advancing Translational Sciences (NCATS))
A selection: hits, their analogues and other compounds. The true share with any hit is near 3%.
SARS PLpro yeast: inhibitors of SARS-CoV papain-like protease in yeast; S. cerevisiae expressing SARS-CoV PLpro, growth rescue; actives 0.19% (n = 330,000); Potency, µM (highest dose often 32.9 µM), actives largely listed as activators; calls by dose curve; further: nearly all actives have a fitted effect of over 55% in size
Sm TGR block: blocks Schistosoma mansoni thioredoxin glutathione reductase; AID 485364; actives 3% (n = 360,000); Q962Y6; Potency, µM (doses to about 114 µM), most hits filed as inhibitors; purified TGR, DTNB reduction, TNB absorbance 405 nm; active means well fitted inhibition curve with a large enough effect; inconclusive means small, poorly fitted or top-dose-only effect; inactive means no such curve, though single readings can be large or run the other way; further: nearly all actives have a fitted effect of over 60% in size
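Kinetic colorimetric format: TGR-catalysed, NADPH-driven DTNB reduction monitored via TNB absorbance. Enzyme dispensed at 20 nM; compound exposure 15 min at room temperature before reaction start.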
Each line names hits and unclear results; the compound was inactive in the other large screens.

O=C(C[n+]1ccccc1)N/N=C/c1cc(Br)cc(Br)c1O	Sm TGR block inconclusive
CN(C)c1cc(-c2ccc(Cl)c(Cl)c2)oc(=O)c1Cl	Sm TGR block 40µM
O=C(Cn1c(CO)nc2ccccc21)NCCc1ccc(F)cc1	none
CCc1ccc(-n2nc(CO)c(C(=O)NCCCc3ccccc3)n2)cc1	none (no result: SARS PLpro yeast)
CCN(CC)CCCNC(=O)/C=C/C(=O)O	Sm TGR block 2.5µM
Cc1cccc(CNC(=O)CCn2c(=O)c3cccn3c3ccc(F)cc32)c1	none (no result: SARS PLpro yeast)
Cc1csc(=O)n1CCC(=O)OCC(=O)NNC(=O)c1ccc(Cl)cc1	Sm TGR block 35µM
O=C1c2cccc3c([N+](=O)[O-])ccc(c23)C(=O)N1c1nccs1	Sm TGR block 1.8µM
CC(=O)Nc1ccc(S(=O)(=O)Nc2cc(-c3cn4ccccc4n3)ccc2C)cc1	none (no result: SARS PLpro yeast)
CCN(CC)c1ccc(/C=N/Nc2ccccc2)c(O)c1	Sm TGR block 10µM
O=C(CCC1N=C2c3ccccc3N=C(SCc3ccc(F)cc3)N2C1=O)N1CCN(c2ccccc2)CC1 (centres undefined)	none (no result: SARS PLpro yeast)
CC(=O)c1cccc(NC2c3ncccc3C(=O)N2Cc2ccco2)c1 (centres undefined)	Sm TGR block inconclusive
C#CCCc1ccccc1/C=[N+](/C)[O-]	Sm TGR block 11µM
Cc1ccc(-c2nc(C)c(CCNS(=O)(=O)c3ccccc3F)s2)cc1	none (no result: SARS PLpro yeast)
c1ccc(N2CCN(Cc3ccnc4ccccc34)CC2)cc1	none
CSc1nc(NCCOCCO)c2sc3nc(-c4ccco4)c4c(c3c2n1)CCC4	Sm TGR block 3.2µM
CC(C)c1ccc(NC(=S)Nc2ccc3cn[nH]c3c2)cc1	none
CC1=NN(c2ccccc2)C(=O)/C1=C/c1c(O)[nH]c(=S)[nH]c1=O	Sm TGR block 8.91µM
CCOc1ccc(N2C(=O)CC(NCCc3ccncc3)C2=O)cc1 (centres undefined)	none
COc1ccc(N2CCN(C(=O)C(C)n3nc(C)c4sc5ccccc5c4c3=O)CC2)cc1 (centres undefined)	none (no result: SARS PLpro yeast)
COc1ccc(N2CCN(C3CC(=O)N(Cc4ccc(N5CCCC5=O)cc4)C3=O)CC2)cc1 (centres undefined)	none
C/C(=C\c1ccccc1F)C1Nc2cccc3cccc(c23)N1	Sm TGR block inconclusive
Cc1nc2ccc(S(=O)(=O)N(CC(=O)Nc3cccc(F)c3)Cc3ccccc3)cc2s1	none (no result: SARS PLpro yeast)
CCOc1ccc(NC(=NCc2ccc3c(c2)OCO3)SC2CC(=O)N(c3ccc(OCC)cc3)C2=O)cc1 (centres undefined)	SARS PLpro yeast inconclusive
Cc1ccc(NC(=O)CSCC(=O)Nc2cc(C(F)(F)F)ccc2N2CCOCC2)cc1	none
CC(=O)Nc1ccc(C(=O)OCC(=O)N(c2ccccc2)C2CCS(=O)(=O)C2)cc1 (centres undefined)	none
COc1cccc(NC(=O)CSc2nc(C)c(Cc3ccccc3)c(=O)[nH]2)c1	none (no result: SARS PLpro yeast)
CC(=O)N1c2ccc(S(=O)(=O)N3CCN(c4ccc(C)cc4C)CC3)cc2CC1C (centres undefined)	none (no result: SARS PLpro yeast)
Cc1ccnc(SC2CC(=O)N(c3ccc(Br)cc3)C2=O)n1 (centres undefined)	Sm TGR block 50.1µM
CCCCc1nn2c(=O)cc(COC(=O)c3ccccc3C)nc2s1	none (no result: SARS PLpro yeast)
C=CCn1c(O)c(N=Nc2ccccc2O)c2ccccc21	none
COc1ccc(C(C)=O)cc1COC(=O)C(CO)NS(=O)(=O)c1ccc(Br)cc1 (centres undefined)	Sm TGR block 12.6µM
NCCSC1CC(=O)N(c2ccc(F)cc2)C1=O (centres undefined)	Sm TGR block inconclusive
CCOC(=O)c1noc2ncnc(N3CCN(c4cccc(Cl)c4)CC3)c12	none (no result: SARS PLpro yeast)
COc1ccc(C)cc1NC(=O)CN1c2ccccc2S(=O)(=O)c2ccccc21	none (no result: SARS PLpro yeast)
O=C(Nc1ccc(F)c(Cl)c1)C1CCN(S(=O)(=O)c2ccc3[nH]c(=O)ccc3c2)CC1	none (no result: SARS PLpro yeast)
C=Cc1ccc(CSc2nc(-c3ccc(C)cc3)nc3c2Cc2c(CO)cnc(C)c2O3)cc1	none (no result: SARS PLpro yeast)
Cc1ccc(N2CCn3c2nc2c3c(=O)n(Cc3cccc(Cl)c3)c(=O)n2C)cc1C	none (no result: SARS PLpro yeast)
Cc1cccc(C(=O)Nc2ccc(S(=O)(=O)N3CCC(c4nc5ccccc5s4)CC3)cc2)c1	none (no result: SARS PLpro yeast)
CCn1cc(CN2CCC(C(=O)Nc3cccc(-c4cccc(OC)c4)c3)CC2)cn1	none
Cc1cc(C)cc(NC(=O)CSc2nc(-c3cccc(Cl)c3)nc3c2Cc2c(CO)cnc(C)c2O3)c1	Sm TGR block 35.5µM (no result: SARS PLpro yeast)
CN(Cc1ccncn1)C(=O)CC1C(=O)NCCN1Cc1cccc(Oc2ccccc2)c1 (centres undefined)	Sm TGR block 44.7µM
CNC(=O)C(C#N)(Cc1cc(C(C)=O)ccc1OC)Cc1cc(C(C)=O)ccc1OC	Sm TGR block 39.8µM
c1ccc(CCNc2ccc3nncn3n2)cc1	none
COc1ccc(CN(C)c2ccc(-c3nc(-c4ccccc4)no3)cc2[N+](=O)[O-])cc1	none (no result: SARS PLpro yeast)
Cc1ccc(N2C(=O)c3ccccc3C2C(=O)c2ccc(C)c(C)c2O)cc1 (centres undefined)	Sm TGR block 4.5µM
COc1ccc(NC(=O)Nc2cc(C)cc(C)c2)cn1	none
Cc1cccc(C)c1Nc1nnc(SC(C)C(=O)Nc2c(C)n(C)n(-c3ccccc3)c2=O)s1 (centres undefined)	none
Cc1cc(C)c2oc(-c3cccc(NC(=O)COc4ccccc4Cl)c3C)nc2c1	none (no result: SARS PLpro yeast)
O=C(CCl)N(c1ccccc1)C1CCS(=O)(=O)C1 (centres undefined)	Sm TGR block 22µM
CCCc1cc(=O)[nH]c(Nc2ccccc2O)n1	none (no result: SARS PLpro yeast)
COc1ccc(-c2nc3c(c(SCC(=O)N4CCOCC4)n2)Cc2c(CO)cnc(C)c2O3)cc1	none
CC(C)Cn1c(/C=C/c2ccco2)nc2ccccc21	Sm TGR block 7.94µM
CCc1ccc2[nH]c(=O)c(C(c3nnnn3CC3CCCO3)N3CCCc4ccccc43)cc2c1 (centres undefined)	Sm TGR block 35µM
c1cc(C(c2nnnn2C2CCCC2)N2CCOCC2)ccn1 (centres undefined)	Sm TGR block 28.2µM
O=C(COC(=O)C1CCCCC1)Nc1cccc(F)c1	none (no result: Sm TGR block)
Cc1sc2nc(C)n(/N=C/N(C)C)c(=O)c2c1C	none
Cc1ccc(-c2cn(-c3cccc(Cl)c3)c(S(=O)(=O)CC(=O)Nc3ccccc3F)n2)cc1	none (no result: SARS PLpro yeast)
Cc1[nH]c2ccccc2c1C1C(c2ccccc2)=NN=C(C(C)C)N1O (centres undefined)	Sm TGR block 11µM
C=CCn1c(O)c(N=Nc2ccccc2)c2ccccc21	Sm TGR block 40µM
Cc1ccc(N2CC(NC(=O)c3ccc(S(=O)(=O)N(C)C)cc3)CC2=O)cc1C (centres undefined)	none (no result: SARS PLpro yeast)
Cc1ccc(-c2cc(C(=O)Nc3ccccn3)c3ccccc3n2)o1	Sm TGR block 18µM
Clc1ccc(C(c2ccccc2)N2CCN(c3ccccn3)CC2)cc1 (centres undefined)	none
COc1ccc(CNC(=O)Cn2ncc3c(=O)oc4ccc(C)cc4c32)c(OC)c1	none (no result: SARS PLpro yeast)
CCCCNC(=O)C(CC)Sc1nnc(-c2ccc(OC)c(OC)c2)c(-c2ccc(OC)c(OC)c2)n1 (centres undefined)	none (no result: SARS PLpro yeast)
COc1ccc(CCNC(=O)CCc2c(C)nc3c4c(C)cc(C)nc4nn3c2C)cc1OC	none (no result: SARS PLpro yeast)
COC(CN(C(=O)CCl)C(C(=O)NC1CCCCC1)c1ccccc1C)OC (centres undefined)	Sm TGR block 7.1µM
CCCCCOC(=O)CSc1ncnc2c1sc1nc(N3CCOCC3)c3c(c12)CCCC3	none (no result: SARS PLpro yeast)
CCCS(=O)(=O)c1c(S(=O)(=O)CCC)c2c(N)cccn2c1C(=O)c1ccccc1	Sm TGR block 50µM
CCOC(=O)C1=C(C)NC(=O)/C1=C\N(C)C	Sm TGR block 20µM
Oc1cnc2ccccc2c1CN1CCOCC1	none
O=C(c1ccco1)C(O)c1ccco1 (centres undefined)	Sm TGR block 20µM
